In PubChem BioAssay AID1508600 (Functional Genomics Laboratory (NCATS/FGL), 2020):
Among all 53,000 sequences or so, about 3,700 (7%) were called active. Many of the other results were omitted from the sample, so actives are more common in it than they were. Values without a mark were called inactive.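 How the source made its calls: active means gene knockdowns whose robust z-score for IL-1 alpha signal is at least 2 or at most -2, so actives lie on both sides; inactive means the rest.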

assay: Components of the Cytosolic LPS Sensing Pathway: Gene Identification via Genome-wide siRNA Screen; details: RAW264.7 macrophages, IL-1a HTRF, actives lie on both sides, screened at 100 nM (by protocol), cells primed 5 h with Pam3CSK4 first;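 further: robust z of the log signal after scaling to non-targeting control siRNA wells of the plate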
In short: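 Using IL-1a HTRF as read-out, the screen measured release from RAW264.7 cells after 48h siRNA knockdown (100 nM), 5 h Pam3CSK4 priming and 24 h cytosolic LipidA. Values were expressed relative to negative-control wells as robust z-scores.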

Sequence | z-score
CCUACUAAACUCAGUCUUUTT against Kap | 1.08
CGAACCAUAGCUAGCUCCATT against Klhdc8b | -0.869
GGGCAAAAGCUGUUACAAGTT against Ahrr | -0.0958
GGACAAAAUUGAACACAAGTT against Pogz | 2.86 (active)
GUGGUAAACAGAAUGGUGATT against Ccdc92b | -1
CGCGGAAACUCUCCACUUATT against Psme4 | -1.18
GGCCACAAUGGAUCAGAUGTT against Gldn | 1.53
GCAAUACUAUUCAGUCCAUTT against Gnai3 | -2.45 (active)
CCUAUAUGACAAAAGACAGTT against Glra2 | -0.168
GUGGAUACGUGGGAAAGUCTT against Nmnat1 | 0.0316
GCUGUGAAGAAUCAGAUAGTT against Aatf | -0.155
GGCGGCACAAAUUGUUUUUTT against Gimap9 | -2.03 (active)
GCCAUGAGACACCUUCUCUTT against Olfr843 | -1.96
GCAAUUUGCUCAUCUCUAATT against Dcc | 1.89
GGAUUCAAACAAUGAGCUCTT against Fam126b | 0.9
GGUUCAUCUGUACAAAAUCTT against Zfp110 | 0.708
GGAAUUCUUAGCCAAUGCCTT against Gas2l1 | 0.396
CCUGUAUUUUACGAUCUUUTT against Best1 | 0.103
CUUUUACACCAUCAUGACGTT against Mrgpra5 | -2.06 (active)
GGUGCAAGUUCCCAUUAUATT against Tpsab1 | -0.405
GGGCACACAUAUGACCGUUTT against Rrad | 0.261
GGCCCACAGUUUGUGACUGTT against Larp7 | -1.1

Sequence | z-score
CUUUAUGGGUCGUGGAGGATT against Hnrnpa3 | -1.12
GGUUCAUGAUGGAUGACAUTT against Bmerb1 | -1.96
GGUCACAGACAUUCCCGAATT against Atad2 | -2.89 (active)
GGACUACUUUAAGGAUUGGTT against Tfip11 | -2.97 (active)
GGAACCAGUAUCCUGACAUTT against Prop1 | -0.592
GGACAAGAAAAAGUCCAGATT against Dhx38 | -1.17
GGAGGAAAUGAUGAUUUUCTT against Kbtbd2 | 0.283
GGAAGAGCAGGAGGAAACATT against Mea1 | -2.01 (active)
GGCAACUUUGAAGUCUUGATT against Dntt | -0.488
GGACUGAAAUGUCUUAGACTT against Selenow | -1.21
GCAGACAACUAGACAUACATT against Selenok | -0.42
GGAGGAAAUACAUGAUAAATT against Strap | -0.159
CCCUGUAUAUAUGAUGACATT against Ldhd | -1.83
GGCUAAAACAAGUGAAUGGTT against Gli3 | -0.619
GGGCCAAUAAAGCAACUGCTT against Laptm5 | 0.704
CGAUGUUACUAUAGGAUCUTT against A730036I17Rik | 0.33
GGGAUAGGGUUCAAUUAGGTT against Bcl2l13 | 0.231
GUCCUGAAAAUGCUAUUCUTT against Olfr68 | 0.281
CGUCCUGUCGCUGAUUAAATT against Tcl1 | 0.323
CCUUCCUACCGGAGAAUGATT against Capn6 | -0.341
GGAUGGACUAAAUGAUGAUTT against Ythdf2 | -0.00923
CCUGGAAUCUGUCCCUCAUTT against Olfr262 | -0.161

Sequence | z-score
GGUCCAGACAUUUGGAUACTT against Cav2 | 0.428
GGCAACAACAUACCUAAUATT against Rmdn1 | -0.756
GACAAGGUGCCAUACCAUUTT against Olfr351 | -0.373
GCAUGUGUACCAUUUACCUTT against Prdx1 | 1.87
GGCUAACCUGAGCAAACAGTT against Plvap | -2.21 (active)
GCAACUUGUUAGUGGACUCTT against Olfr620 | -1.08
GGUCAAGGUAGGCAAUGAATT against Stau2 | -2.32 (active)
GAAAUAGAGAUGCCUCUCUTT against Olfr1161 | 2.52 (active)
GCCAAUUGGUUCCCUGUAATT against 1700034E13Rik | -3.04 (active)
GGGAGGAGAAAAAUAUUCUTT against Olfr1094 | -1.5
GCAGAUGUAAAUAGCAAAATT against Apc | 0.955
GGAAACAUCCAAGAAAAAUTT against Ap1s2 | -0.489
CGAAGUUCCUGGAAAAUAUTT against Tbc1d7 | -0.924
GCCCUCAUACCUACUAUGUTT against 4631405J19Rik | 0.787
GCCAGAUCUUUAUAUCCCGTT against Gdi2 | -0.094
CCCUGUACCUAGCUCAAGATT against Ecel1 | -0.693
GGACCGAUUCCACUUCAAUTT against Crygd | 1.46
CGAAUGAAAGAAUACCGUGTT against Dnajc6 | 0.0901
GGAUUCCCUGUAUGCCCAATT against Rpl36al | -0.23
GGAUGAUGACGACAUUGAUTT against Eef1b2 | 0.292
GCCAGGUGUGGUGACUCAUTT against Tprkb | 0.584
GGCUCUAUAUCCAGCAGCATT against Srst | -1.1

Sequence | z-score
GGAUUUUCAAAGAGGACACTT against Cdca7l | 0.735
CCGAAGCAUUUUCCCAUCUTT against Slc22a20 | -0.293
GGUAUAUCCCUCACAAAAGTT against Dnah2 | -1.69
GCCAGGCAAAUUACAUCGCTT against Shroom1 | 0.303
GCAGGGAUCUGCUAAGCUATT against Hey1 | -0.953
GCCGAGCAGAUGUACAGAATT against Zfp39 | 2.93 (active)
GGAGUAUGCUGUCAAAAUCTT against Mknk1 | 0.259
CCUGUGAAUUCAUCGUUCATT against Vps26c | 2.34 (active)
GGAACAUCUUUCUUCUCCATT against Abhd4 | -0.869
GGAGAUCGAUAUUCGACUATT against 4933434E20Rik | -2.48 (active)
GCUCAUGUCUUAUUUGGAUTT against Klhl15 | -0.393
GGAGAAUGCCCUGAUAUAGTT against Hyal5 | 1.56
GGGAUAGUGUUCCUUAUCUTT against Neu1 | -2.6 (active)
GGAAACUGUUGAAUCUUGUTT against Smad5 | 1.42
GGAAGAUGGCAAUAAUAACTT against Borcs7 | -2.26 (active)
GGGACUUGUCCAUCCUUUUTT against Qrfprl | -1.71
CGUAAACACUCCUAACUUUTT against Hif1a | -0.543
GCAUACCAAUCACAGUCGATT against Dync2li1 | -2.55 (active)
CCAAGUUUUUAUGCAGAUATT against Pip5k1b | 1.6
GGCACUGGCAGGAAAUUACTT against Alg6 | -1.52
GGAAGUUAGCUCCUAAAUATT against Pirt | -0.383
GGAACUUCAUUGAACUAUGTT against Trmt2b | -0.363

Sequence | z-score
GGAACAAAGACAUUGCUUUTT against Sf3a3 | -2.77 (active)
CGCUGAAGUCUUUUCACAATT against Baiap2 | 0.286
GGCCUAUGCGAAAAUCUGUTT against Camk2b | -1.14
GGAGAUCAGCUGUCUAAUGTT against Tmem237 | -0.207
GGCAAACGAAACACUAGCATT against Cacna1d | 4.94 (active)
GGCCAUCCAUUGAAGACAUTT against Stk-ps2 | 1.05
GCCAAAUCUACUGUUAUUUTT against Fam174a | 1.06
GCUUACUACCAUUGGGAAUTT against Samt2 | 1.65
CGAUCACCAUGAUGAAUUCTT against Bex3 | -0.128
GCUUUGAGAACCUUGGUAATT against Rab9b | -0.652
CCCUAGAUGGCCGAAAUAUTT against Dazap1 | -1.47
GCCGGAUGGCACAUUCGUATT against Cda | -0.281
GGAAGCUUCAAGCCAUGGUTT against Creb3 | -0.919
GGAACUAGUUUUUAUACUCTT against Igfbp1 | 2.23 (active)
GGAUGUCCAGAUGUAAAUATT against Vps16 | -0.974
CGGUUUAACAGCAAGGGUATT against Sec61a1 | -2.75 (active)
GGAAUUUCUUCAGGACACUTT against Procr | 0.278
GGUCAGAAGAGUUUGCUAATT against Sgms2 | 0.552
GGCAAAAUGAAGAAGCUGATT against Hdac6 | -1.3
